From PubChem BioAssay
Sampled rows, rich in hits. Any-hit rate of the full collection: about 13%.
RAM inhibit – yeast RAM network inhibition; S. cerevisiae dse1pr::URA3 reporter, 5-FOA growth OD615, 2 d; analog-sensitive cbk1-as2 kinase mutant strain; AID 868; 1.8% of 190,000 active; inhibition, % at 50 µM;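 active = inhibition above a set limit, 3 SD over mean compound inhibition, cut at about 8.4% in these data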;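 note: 0% = DMSO-only wells with no growth and 100% = 10 µM 1-NA-PP1 full growth; inhibition rescues growth on 5-FOA so higher OD means more RAM inhibition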
L major viab – reduces viability of Leishmania major promastigotes; 9% of 200,000 active; inhibition, % at 10 µM; resazurin fluorescence viability; AID 1063; in the data active = inhibition above about 50%;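 note: promastigotes grown with compound for 44 hours at 28 °C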
CHOP inh – CHOP inhibition in unfolded protein response | 3.8% of 220,000 active | CHO-K1 CHOP-promoter luciferase, tunicamycin-induced, 15-18 h | inhibition, % at 10 µM;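 active = compounds that reduced the stress-induced luciferase reporter signal by more than about 70% of percent inhibition, limit read from the data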;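 note: 0% = tunicamycin plus vehicle and 100% = wells without tunicamycin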
WT yeast gro inh – growth inhibition of WT yeast, mitochondrial fusion screen | inhibition, % at 10 µM | mitochondrial fusion phenotypic screen, WT strain | 2.1% of 190,000 active; in the data active = inhibition above about 58%; tested in S. cerevisiae
* hit, by the source's call; / = not tested or not shown.

SMILES	RAM inhibit	L major viab	CHOP inh	WT yeast gro inh
O=C(NC1CCCCCC1)C1CCC(CNS(=O)(=O)c2ccc(Br)s2)CC1 (stereo unspecified)	5	5	95*	4
COc1cc(OC)nc(NC(=S)NC(=O)c2ccccc2)n1	2	-6	-7	3
COc1ccc(N(C)C(=O)c2oc(=O)c3ccccc3c2-c2ccc(C)cc2)c(OC)c1	/	/	16	/
CCNC(=O)C(C)Sc1ccc(Cl)cc1 (stereo unspecified)	3	-9	40	-4
CCC(C)(C)c1ccc(OCCCC[n+]2cccc(C)c2C)c(C(C)(C)CC)c1	/	/	79*	/
O=C(O)CC(NC(=O)Cc1ccc(Cl)cc1)c1ccco1 (stereo unspecified)	-1	-4	14	1
O=C(NCC(c1cccnc1)N1CCN(c2ccc(F)cc2)CC1)OCc1ccccc1 (stereo unspecified)	-1	99*	9	35
Cc1cc(C)c2c(c1)SC1=NC(c3ccccc3)(C(F)(F)F)NC(=O)N12 (stereo unspecified)	1	-1	94*	-22
COc1ccc(Nc2cc(C(=O)N3CCc4ccccc4C3)c3ccccc3n2)c(OC)c1	0	56*	48	54
Cc1cccc(Oc2ccc(N)cc2)c1	0	1	-9	-30
Cc1ccccc1N(CC(=O)N1CCOCC1)S(C)(=O)=O	2	-6	-3	10
Cc1ccc(NC(=S)NCc2ccc3[nH]c4c(c3c2)CCCC4)cc1	2	17	56	73*
O=C(COC(=O)c1ccccc1[N+](=O)[O-])c1ccc(C2CCCCC2)cc1	7	-3	52	60*
CCOC(=O)c1c(C=O)c2sc(C)cc2n1C	2	-8	17	6
O=[N+]([O-])c1cc(CN2CCN(c3ccccc3)CC2)c(O)c2ncccc12	-1	100*	77*	63
Cc1ccc2c(c1)S/C(=C/c1ccc[n+](C)c1)N2CCO	1	70*	-27	18
COc1ccc(-c2noc(CSc3nnc(CCc4ccccc4)n3-c3ccccc3)n2)cc1OC	2	72*	47	37
CNC(=O)C1CC(=O)N(CCCc2ccccc2)C(=Nc2ccccc2)S1 (stereo unspecified)	9.0*	55*	-12	11
CCOc1cc(CNc2ccc(N3CCCCC3)cc2)cc(Br)c1OCC(=O)NC(C)(C)C	0	25	17	65*
CCc1cccc(NC(=O)CCCSc2nc3ccccc3[nH]2)c1	0	8	-39	4
CCc1ccccc1NC(=O)c1ccc([N+](=O)[O-])s1	2	100*	-5	19
COc1ccc(-n2c(Cc3cccn3C)nnc2SCC(=O)N2CCCc3ccccc32)cc1	6	63*	22	13
COc1cc(C(=O)Nc2ccc(C)cc2)c(-n2cnnn2)cc1OC	4	-5	6	10
O=C(NCc1ccccc1)c1ccc(C2SCC(=O)N2Cc2ccccc2)cc1 (stereo unspecified)	1	97*	35	21
O=C(/C=C/c1ccc(-c2ccccc2[N+](=O)[O-])o1)c1ccco1	4	59*	-18	57
SMILES	RAM inhibit	L major viab	CHOP inh	WT yeast gro inh
Cc1cc(OCCCCCN2CCCC2)ccc1Cl	1	99*	25	17
O=C(/C=C/c1ccccc1)N1c2ccccc2Sc2ccc(C(F)(F)F)cc21	4	97*	70*	28
COc1ccc(S(=O)(=O)N2CC(O)C[C@H]2C(=O)OCC(=O)N2CCCCCC2)cc1 (stereo partly specified)	2	-3	-4	3
CC(/C=C1\SC(=Nc2cccnc2)NC1=O)=C\c1ccccc1	/	/	27	/
CCOc1ccc(/C=C/C(=O)Nc2ccc(C(N)=O)cc2)cc1OC	5	-8	23	-12
COc1ccc(/C(C)=N/NC(=O)CNC(=O)c2cccs2)cc1OC	1	3	0	-14
CCC1SC2=NC(C)=C(C(=O)OCCOC)C(c3ccc(C(=O)OC)cc3)N2C1=O (stereo unspecified)	1	-3	12	9
Cc1nc(Cl)c(C(=O)NC(=O)NCc2ccccc2)c(C)c1Cl	5	-5	24	14
COc1ccc(C(=O)Nc2cccc(-c3nnc(-c4ccco4)o3)c2)cc1	4	9	72*	3
CCOc1ccccc1C(=O)N[C@H](C(=O)OCc1cc(=O)oc2cc(C)ccc12)C(C)C	9.7*	1	37	7
Cc1nn(C(C)(C)C)c(OC(=O)c2ccc3c(c2)OCO3)c1Sc1ccccc1	7	8	44	75*
Fc1ccc(CN2CCSCC2)cc1Br	0	-4	20	-8
